This is a sample that favours compounds with a hit; in the whole collection about 5.2% have one here.
Sfp PPTase inh: qHTS Assay for Inhibitors of Bacillus subtilis Sfp phosphopantetheinyl transferase (PPTase); Potency, µM, for the others: largest response in the series, negative = inhibition, actives largely listed as inhibitors; Biochemical Sfp PPTase activity, qHTS; hit rate 3.5% among 310,000; 4'-phosphopantetheinyl transferase ffp (Bacillus subtilis), Q9F4F7; AID 1490, 2009;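 further: the enzyme is Sfp with the accession as filed and its product quenches rhodamine fluorescence; potency means the concentration at half of the fitted maximal effect; 0% = enzyme reaction without inhibitor and -100% = no enzyme wells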
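Sfp 15 nM + cpd, 15 min RT; start w/ rhodamine-CoA 5 uM, BHQ-2-YbbR 12.5 uM (final); 50 mM Hepes pH 7.6, 10 mM MgCl2, 0.01% NP-40, 0.01% BSA; read 525/598 nm at 0 and 30 min.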
Tau fluor cs: Counterscreen qHTS for Inhibitors of Tau Fibril Formation, Fluorescence Polarization. Potency, µM (titrated, usually from 57.7 µM), inactives show top-dose activity change, negative = decrease. hit rate 0.93% among 280,000. tau K18 P301L Alexa594 fluorescence, heparin fibrillization; further: potency means the concentration at half of the fitted maximal effect; nearly all actives have a fitted effect of over 55% in size
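Human tau K18 P301L (15 uM unlabeled, 0.24 uM Alexa 594-labeled) in 100 mM sodium acetate pH 7 with 20 uM heparin, 6 hr at 37 C. ThT 30 uM added, 1 hr ambient; Alexa 594 FP and total fluorescence read at 555/632 nm.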
Tau ThT inhib: qHTS for Inhibitors of Tau Fibril Formation, Thioflavin T Binding. Microtubule-associated protein tau (Homo sapiens), P10636. recombinant tau K18 P301L (four-repeat tau fragment), heparin-induced fibrillization, ThT fluorescence. Potency, µM (series often up to 57.4 µM), inactives show at the highest dose activity, negative = inhibition, actives largely listed as inhibitors. hit rate 2.1% among 270,000. AID 1460, 2008; further: potency means the concentration at half of the fitted maximal effect; nearly all actives have a fitted effect of over 55% in size
Target sequence (P10636 561-689 P618L limits assumed): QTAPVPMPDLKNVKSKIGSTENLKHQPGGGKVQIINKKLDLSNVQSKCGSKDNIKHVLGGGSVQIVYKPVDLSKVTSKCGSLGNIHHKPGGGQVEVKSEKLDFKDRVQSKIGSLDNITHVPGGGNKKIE
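Recombinant human tau K18 fragment […] carrying P301L, 15 uM unlabeled plus 0.24 uM Alexa 594-labeled, was fibrillized with 20 uM heparin in 100 mM sodium acetate pH 7 for 6 hr at 37 C; 30 uM ThT fluorescence read after 1 hr.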
Tau FP inhib: qHTS for Inhibitors of Tau Fibril Formation, Fluorescence Polarization; K18 P301L tau heparin fibrillization, Alexa594 FP, 6 h; Potency, µM (titrated, usually from 57.7 µM), for the others: top-dose activity, negative = inhibition, usual class: inhibitors; hit rate 0.39% among 280,000; further: potency means the concentration at half of the fitted maximal effect; nearly all actives have a fitted effect of over 55% in size
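Human K18 P301L fragment (15 uM unlabeled plus 0.24 uM Alexa 594-labeled) in 100 mM sodium acetate pH 7 with compound, aggregation induced by 20 uM heparin for 6 hr at 37 C. ThT (30 uM) added for 1 hr, then Alexa 594 FP read.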
FBPA coupling cs: qHTS Assay for Inhibitors of Fructose-1,6-bisphosphate Aldolase from Giardia Lamblia: Coupling assay counterscreen. activity change, negative = inhibition, % at 58.2 µM, hits read low. coupling enzyme system counterscreen, AmpLite Red fluorescence. AID 2472, 2010. hit rate 0.67% among 290,000; in the data active means activity change below about -30%
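Fluorescence at 525 nm excitation and 598 nm emission measured inhibition of the coupled detection system without aldolase. Compounds (at 57.5 uM final) were preincubated 10 min at room temperature with coupling enzyme reagent before a 20 min substrate/AmpLite Red step.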
* marks the source's active call; other numbers are inactive results; [ ] = remark or other dose. Unless noted, the call rests on the fitted dose curve; in most records, active means well fitted curve in the direction sought with a large enough effect; inconclusive means small, poorly fitted or top-dose-only effect, or another doubt; inactive means no such curve, though single readings can be large; an effect the other way counts as inactive or inconclusive. Unless noted, on the % scale 0 is the no-effect control and ±100 the full control effect.

Screening CCc1ccc(-c2nn(CC(=O)NC3CCCCC3)c3c2cnc2ccc(OC)cc23)cc1 returned Tau fluor cs -6%, Tau ThT inhib -13% and Tau FP inhib -9%.
Screening CN1c2ccccc2C(C)(C)C12C=Nc1c(cc(N3CCOCC3)c3ccccc13)O2 (stereo unspecified) returned Sfp PPTase inh -8%, Tau fluor cs inconclusive, Tau ThT inhib inconclusive, Tau FP inhib -4% and FBPA coupling cs -66*.
CCOC(=O)c1scc(-c2ccccc2)c1S(=O)(=O)N1CCN(c2ccc(Cl)cc2)CC1 was read as Tau fluor cs -13%, Tau ThT inhib 2% and Tau FP inhib 4%.
For CC1=C(C(N)=O)C(c2cccs2)n2ncnc2N1 (stereo unspecified) the results were Sfp PPTase inh 22%, Tau fluor cs -24%, Tau FP inhib -4% and FBPA coupling cs 1.
CNC(=O)C1C(=S)NC(N)=C(C#N)C1c1ccccc1 (stereo unspecified) was read as Sfp PPTase inh 4µM*, Tau fluor cs -28%, Tau ThT inhib 20µM*, Tau FP inhib 16µM* and FBPA coupling cs 1.
For Cc1ccc(O)c(NC(=O)c2noc3c2CCCCC3)c1 the results were Sfp PPTase inh 15%, Tau fluor cs 25µM*[quencher], Tau ThT inhib -11%, Tau FP inhib inconclusive and FBPA coupling cs -2.
For CC(C)c1ccc(NC(=O)c2snc3ccc(Cl)cc23)cc1 the results were Sfp PPTase inh -1%, Tau fluor cs inconclusive, Tau ThT inhib inconclusive, Tau FP inhib 22µM* and FBPA coupling cs -4.
`O=C(CCS(=O)(=O)c1ccc(F)cc1)Nc1nc(-c2ccncc2)cs1` gave Sfp PPTase inh 13µM*.
Cc1sc2ccccc2[n+]1CC(=O)c1ccccc1 was read as Sfp PPTase inh inconclusive and FBPA coupling cs -1.
Screening O=C1/C(=C/c2cccc([N+](=O)[O-])c2)CSc2ccc(Cl)cc21 returned Sfp PPTase inh -11%, Tau fluor cs -20%, Tau ThT inhib -3%, Tau FP inhib -16% and FBPA coupling cs 0.
For Cc1ccc(NC(=O)CN2C(=O)S/C(=C/c3ccc(-c4cccc(C(=O)O)c4)o3)C2=O)cc1 the results were Sfp PPTase inh -17%, Tau fluor cs 1%, Tau ThT inhib -16%, Tau FP inhib -1% and FBPA coupling cs 0.
CCN=C(Nc1ccc2c(c1)OCO2)SC1CC(=O)N(c2ccccc2F)C1=O (stereo unspecified) was read as Sfp PPTase inh -13%, Tau fluor cs -24%, Tau ThT inhib -4%, Tau FP inhib -11% and FBPA coupling cs -6.
`CCOc1cc(N2CCOCC2)c(OCC)cc1NS(=O)(=O)c1ccc(Cl)s1` gave Sfp PPTase inh -4%, Tau fluor cs inconclusive, Tau ThT inhib inconclusive, Tau FP inhib -11% and FBPA coupling cs -45*.
Cc1ccc(O)c(N=Nc2ccccc2)n1 was read as Sfp PPTase inh inconclusive, Tau fluor cs -14%, Tau ThT inhib 18µM*, Tau FP inhib 8% and FBPA coupling cs 1.
Screening Cc1ccc(-n2c(Cc3cccn3C)nnc2SCC(N)=O)cc1 returned Sfp PPTase inh 4%, Tau fluor cs -5%, Tau ThT inhib -8%, Tau FP inhib -7% and FBPA coupling cs 4.
For Cc1cccc2cc(C(c3nnnn3Cc3ccccc3)N3CCN(C)CC3)c(=O)[nH]c12 (stereo unspecified) the results were Sfp PPTase inh 15%, Tau fluor cs -7%, Tau ThT inhib -5%, Tau FP inhib 5% and FBPA coupling cs 0.
`Cc1ccc(N=C2NC(=O)S/C2=C\c2ccco2)cc1` gave Sfp PPTase inh 35µM*, Tau fluor cs 1%, Tau ThT inhib 0%, Tau FP inhib -2% and FBPA coupling cs -5.
`COc1cccc(N2CC(C(=O)Nc3nnc(SCC(=O)c4ccccc4)s3)CC2=O)c1` (stereo unspecified) gave Sfp PPTase inh 79µM*, Tau fluor cs inconclusive, Tau ThT inhib -17%, Tau FP inhib -9% and FBPA coupling cs 5.
For O=C(Nc1ccc(-c2csc(Nc3ccccc3)n2)cc1)c1cccc(C(F)(F)F)c1 the results were Sfp PPTase inh 0%, Tau fluor cs inconclusive, Tau ThT inhib inconclusive, Tau FP inhib 1% and FBPA coupling cs -5.
For C=CCn1c(N)c(C(=O)NCCC2=CCCCC2)sc1=S the results were Sfp PPTase inh 25µM*, Tau fluor cs inconclusive, Tau ThT inhib inconclusive, Tau FP inhib 3% and FBPA coupling cs 0.
Screening O=C1S/C(=C\c2ccc(O)c([N+](=O)[O-])c2)C(=O)N1c1ccccc1Cl returned Sfp PPTase inh inconclusive, Tau fluor cs inconclusive, Tau ThT inhib 6.3µM*, Tau FP inhib -5% and FBPA coupling cs 1.
Screening COC(=O)c1c(N(S(C)(=O)=O)S(C)(=O)=O)sc2c1CCN(c1ncc(C(F)(F)F)cc1Cl)C2 returned Sfp PPTase inh 56µM*, Tau fluor cs -22%, Tau ThT inhib -15%, Tau FP inhib 0% and FBPA coupling cs -8.
Cc1ccc(-c2csc3nc4cc(C(=O)NC5CCC(O)CC5)ccc4c(=O)n23)cc1 (stereo unspecified) was read as Sfp PPTase inh 56µM*, Tau fluor cs 2%, Tau ThT inhib -8%, Tau FP inhib -3% and FBPA coupling cs -1.
`Oc1[nH]c2ccc(Br)cc2c1N=NC(=S)NCC1CCCO1` (stereo unspecified) gave Sfp PPTase inh -11%, Tau fluor cs 14µM*[quencher], Tau ThT inhib 16µM*, Tau FP inhib 6% and FBPA coupling cs -5.
`CN[C@@H](CCCN=C(N)N)C(=O)N[C@@H](CCCCN)C(=O)N1CCC[C@H]1C(=O)N[C@@H](Cc1c[nH]c2ccccc12)C(=O)N[C@H](C(=O)N[C@H](CC(C)C)C(=O)O)C(C)(C)C` gave Sfp PPTase inh 1% and FBPA coupling cs 0.
CC(=O)c1cccc(NC(=O)C2C3C=CC(C4CC34)C2C(=O)O)c1 (stereo unspecified) was read as Sfp PPTase inh 14µM*, Tau fluor cs 0%, Tau ThT inhib -4%, Tau FP inhib 10% and FBPA coupling cs 0.
Cc1cc(NC(=O)C(C)C)ncc1NC(=O)c1ccccn1 was read as Sfp PPTase inh 79µM*, Tau fluor cs -2%, Tau ThT inhib -2%, Tau FP inhib 6% and FBPA coupling cs 1.
For CC[C@H](C)[C@H](NC(=O)[C@H](Cc1ccc(O)cc1)NC(=O)[C@@H](NC(=O)[C@H](CCCN=C(N)N)NC(=O)[C@@H](N)CC(=O)O)C(C)C)C(=O)N[C@@H](Cc1cnc[nH]1)C(=O)N1CCC[C@H]1C(=O)O the results were Sfp PPTase inh -3% and FBPA coupling cs -1.

Bioassay records: PubChem, National Center for Advancing Translational Sciences (NCATS)
